A selection: hits, their analogues and other compounds. The true share with any hit is near 1.6%.
p53ts 32C kill = cytotoxicity in p53ts cells at permissive temperature | H1299-p53A138V at 32C, ATP luminescence viability, 24 h | Potency, µM (top dose mostly 46.1 µM), without a hit: top-dose activity change, negative = cytotoxicity, hits mostly cytotoxic | 0.93% of 130,000 active;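 further: 0% = DMSO and -100% = full killing by reference compound; nearly all actives have a fitted effect of over 55% in size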
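ATP-content luminescence (ATPlite) read-out after 24 h compound exposure at 32C in H1299-p53A138V cells (600/well). Tested up to 46 uM. Normalized to DMSO (0%) and 100 uM tamoxifen (100% killing); Hill-fit AC50.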
Imprint erasure = inducers of genomic imprint erasure in mouse ES cells | mouse ES Peg3-LacZ reporter, beta-gal luminescence, 40 h | Potency, µM (top dose mostly 60.7 µM), for the others: top-dose activity change, positive = activation, hits mostly activators | 0.02% of 110,000 active | AID 1948
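Gelatin-coated wells received 300 freshly trypsinized female ES cells with a Peg3LacZ-Neo reporter on the maternal allele, then incubated 40 hours at 37C. BetaGlo was added for 5 minutes at room temperature before a single luminescence read.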
IkB signaling = IkB pathway inhibition in ABC-DLBCL cells; ABC-DLBCL IkBa-CBG/CBR dual luciferase ratio, 4 h; response scale: scaled: untreated 0%, proteasome inhibitor 100%; Potency, µM (doses to about 57.1 µM), inactives show top-dose IkBa stabilization activation; 0.04% of 110,000 active; active means well fitted curve in the direction sought with a large enough effect in the signal ratio, not every such curve was filed as active; inconclusive means small, poorly fitted or top-dose-only effect, or a change in a side signal; the % refers to the signal ratio;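 further: the direction sought is a rising ratio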
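Curves were fitted separately to fusion (green), unfused (red) and ratio luminescence, then classed by r2, magnitude and activity. Cells: OCI-Ly3, 4 h compound plus doxycycline at 37C; 10 uM MG-132 defined full response.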
p53ts 39C tox = p53ts cell cytotoxicity, nonpermissive temperature. Potency, µM (top dose mostly 46.1 µM), inactives show at the highest dose activity change, negative = cell killing, most hits filed as cytotoxic. 1.5% of 130,000 active. H1299-p53A138V viability at 39C, ATP luminescence, 24 h. AID 902; further: on the % scale 0 is the no-effect control and ±100 the full control effect; nearly all actives have a fitted effect of over 55% in size
* marks the source's active call; other numbers are inactive results; u = inconclusive; x = no result shown; ! = a repeat was not active; [ ] = another dose, or the depositor's remark. Unless noted, the call rests on the fitted dose curve; in most records, active means well fitted curve in the direction sought with a large enough effect; inconclusive means small, poorly fitted or top-dose-only effect, or another doubt; inactive means no such curve, though single readings can be large; an effect the other way counts as inactive or inconclusive. Potency means the concentration at half of the fitted maximal effect.

SMILES | p53ts 32C kill | Imprint erasure | IkB signaling | p53ts 39C tox
Cc1oc(-c2cccc(Cl)c2)nc1CN1CCC(C(=O)NCCCN2CCN(c3cccc(Cl)c3)CC2)CC1 | -17.3% | -9.0%[10.9 µM] | u | 10µM*
CCCN1CC[C@@H]2c3cc(O)ccc3CC[C@H]21 | -3.3% | x | -3.3% | 3.8%
O=S1OCC2C(CO1)C1(Cl)C(Cl)=C(Cl)C2(Cl)C1(Cl)Cl (centres undefined) | 20.0% | -9.3% | 3.0% | -6.0%
Cc1nc2c(=O)n(C)c(=O)nc-2n(C)n1 | 1.12µM* | x | x | 2µM*
O=c1cccc2n1C[C@@H]1C[C@H]2CN2CCCC[C@H]12 | x | x | 3.4%[11.4 µM] | x
CCCOc1ccc(C(=O)Nc2ccc(-c3cc4ccccc4oc3=O)c(C)c2)cc1 | u | -19.9%[10.9 µM] | u | 6.31µM*
CC1CC[C@@]2(OC1)OC1C(O)C3C4CC[C@H]5CC(O[C@@H]6O[C@@H](CO)[C@H](OC7OC(CO)C(O)C(OC8OCC(O)C(O)[C@H]8O)[C@@H]7O[C@@H]7OC(CO)[C@H](O)[C@@H](O[C@@H]8OC(CO)C(O)C(O)C8O)C7O)C(O)C6O)C(O)C[C@]5(C)C4CC[C@]3(C)C1C2C (some centres undefined) | 6.31µM* | -36.7% | x | 6.31µM*
CN[C@H]1[C@H](C)O[C@@H](O[C@@H]2C/C=C(/C)C/C(C)=C\C=C/CC[C@@H](C)CNC(=O)/C=C\C=C/[C@H]2C)C[C@@H]1O | x | x | 0.6%[11.4 µM] | x
C[C@H]1CC[C@@H]2[C@@H](C)C(=O)O[C@H]3O[C@@]4(C)CC[C@@H]1[C@]32OO4 | x | x | -0.9%[11.4 µM] | x
CC(=O)OC1C[C@H](O[C@@H]2C(O)C[C@H](O[C@@H]3C(O)C[C@@H](OC4CC[C@]5(C)C(CCC6C5CC(O)[C@@]5(C)C(C7=CC(=O)OC7)CC[C@@]65O)C4)OC3C)OC2C)O[C@H](C)[C@H]1O[C@H]1OC(CO)C(O)C(O)C1O (some centres undefined) | -27.7% | 1.2% | x | u
O=C(c1ccccc1)[C@H]1[C@H](c2ccccc2[N+](=O)[O-])N1C1CCCCC1 (some centres undefined) | 1.3%[9.22 µM] | -20.9%[10.9 µM] | 5.01µM* | -23.1%[9.22 µM]
COc1ccc2nc(NC(=O)c3nc(S(=O)(=O)Cc4cccc(C)c4)ncc3Cl)sc2c1 | 20µM* | -35.3%[10.9 µM] | u | 10µM*
[Cl-].[Cl-].[Hg+2] | x | -85.2% | u | 25.1µM*
C[C@H]1CC[C@]2(NC1)O[C@@H]1C[C@@H]3[C@@H]4CC=C5C[C@H](O)CC[C@@]5(C)[C@H]4CC[C@@]3(C)[C@H]1[C@@H]2C | x | x | 0.5%[11.4 µM] | x
Cc1ccc(C(=O)Nc2c(C(=O)Nc3ccc(C)c(C)c3)sc3nc(C)cc(C)c23)cc1 | -24.5% | -5.1%[10.9 µM] | -0.6% | 6.31µM*
CC(=O)[O][Hg][c]1ccccc1 | 1µM* | -93.7% | u | 1.58µM*
CC(=O)Oc1ccc(/C=C/c2cc(OC(C)=O)cc(OC(C)=O)c2)cc1 | 7.94µM* | -50.6% | x | 6.31µM*
Cc1nc2ccccc2c(=O)n1-n1cnnc1 | 21.4% | -3.6% | 1.7% | -8.5%
Cc1ccc(NC(=O)Nc2ccc3nc(N4CCN(C)CC4)cc(C)c3c2)cc1F | 25.1µM* | 3.6%[10.9 µM] | -5.6% | u
CC(C)(COCC1CO1)COCC1CO1 (centres undefined) | 2.1%[1.84 µM] | 1.3% | 0.7% | 9.0%
Cc1ccc(-c2nc(S(=O)(=O)c3ccccc3)c(SCC(=O)NC3CCCCC3)o2)cc1 | -28.1% | -10.5%[10.9 µM] | 2.8% | 1.58µM*
COc1cc2c(cc1OC)[C@]13CCN4CC5=CCO[C@@H]6CC(=O)N2[C@@H]1[C@H]6[C@@H]5C[C@H]43 | x | x | -0.9%[11.4 µM] | x
CC(=O)c1c(C)nc2ccccc2c1N | 12.6µM* | -33.8% | 0.6% | 10µM*
CC[n+]1c(-c2ccccc2)c2cc(N)ccc2c2ccc(N)cc21 | 3.98µM*! | -63.1% | u | 2.51µM*
